Several values for one entry are separate records, joined by “and”; a condition that tells them apart may be missing. Equal entries are not always repeated. Results filed as inconclusive are left out. Activity calls are given as the source filed them. Unless noted, the call rests on the fitted dose curve; in most records, active means well fitted curve in the direction sought with a large enough effect in the repeat runs; inconclusive means weak or mixed curves; inactive means no such curve, though single readings can be large; an effect the other way counts as inactive or inconclusive.
Tests used:
[1] = target: Thyrotropin-releasing hormone receptor (Homo sapiens) (UniProt P34981); assay: qHTS assay to identify small molecule agonists of the thyrotropin-releasing hormone receptor (TRHR) signaling pathway (AID 1346891; calls by dose curve;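 further: HEK293 cells expressing TRHR with calcium dye readout; series mostly up to about 58 µM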)
Thyrotropin-releasing hormone receptor (Homo sapiens), sequence (P34981 whole entry, looked up): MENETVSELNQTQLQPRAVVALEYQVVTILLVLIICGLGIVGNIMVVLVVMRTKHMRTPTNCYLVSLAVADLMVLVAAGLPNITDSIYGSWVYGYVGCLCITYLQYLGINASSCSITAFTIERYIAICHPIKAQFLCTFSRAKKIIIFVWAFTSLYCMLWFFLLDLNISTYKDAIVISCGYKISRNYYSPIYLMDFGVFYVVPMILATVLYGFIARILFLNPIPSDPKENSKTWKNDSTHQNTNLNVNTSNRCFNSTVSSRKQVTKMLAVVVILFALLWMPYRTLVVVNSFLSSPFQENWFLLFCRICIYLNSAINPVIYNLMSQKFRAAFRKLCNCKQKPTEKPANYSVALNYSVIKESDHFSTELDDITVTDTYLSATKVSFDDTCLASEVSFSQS
Procedure, shortened: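 Overnight-plated (18 h, 37 °C, 5% CO2) TRHR-Hek293 cells; 2 h calcium dye at 37 °C; compound in DMSO; 3-min kinetic fluorescence read.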

[2] = Human pregnane X receptor (PXR) small molecule agonists, qHTS cell viability counter screen (AID 1346977); further: nearly all actives have a fitted effect of over 50% in size; further: potency means the concentration at half of the fitted maximal effect
Procedure, shortened: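 After a 5hr pre-incubation, PXR-Luc HepG2 cells received compounds plus positive control in DMSO and were kept 24hr at 37C. Cell viability was quantified by fluorescence from CellTiter-Fluor added for the final hour.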

[3] = Caspase-3/7 induction in HepG2 cells by small molecules, qHTS assay (AID 1346978); further: nearly all actives have a fitted effect of over 15% in size; further: potency means the concentration at half of the fitted maximal effect
Procedure, shortened: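 Caspase-3/7 induction was measured by Caspase-Glo 3/7 luminescence (30 min, room temperature) after a 17 hr compound exposure of wild-type HepG2 cells seeded at 2,000 per well and pre-incubated 5 hr.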

[4] = Caspase-3/7 induction in CHO-K1 cells by small molecules, qHTS cell viability counter screen (AID 1346979); further: nearly all actives have a fitted effect of over 35% in size; further: potency means the concentration at half of the fitted maximal effect
Procedure, shortened: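 Multiplexed with Caspase-Glo 3/7 in CHO-K1 cells, this counter screen added CellTiter-Fluor after 16hr of compound exposure and recorded fluorescence 1hr later.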

[5] = Caspase-3/7 induction in CHO-K1 cells by small molecules, qHTS assay (AID 1346980); further: nearly all actives have a fitted effect of over 15% in size
Procedure, shortened: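 Luminescent Caspase-Glo 3/7 read (30min, room temperature) quantified apoptosis induction. Cells were wild-type CHO-K1, treated with compound for 17hr at 37 C and 5% CO2.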

[6] = Caspase-3/7 induction in HepG2 cells by small molecules, qHTS cell viability counter screen (AID 1346981); further: nearly all actives have a fitted effect of over 30% in size; further: potency means the concentration at half of the fitted maximal effect; on activity change, negative = cytotoxicity: series mostly up to about 92 µM
Procedure, shortened: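 The parent HepG2 line is plated at 2,000 cells per well and rested 5 hr before compound pinning from DMSO stocks. Following a 16-hr treatment at 37 C, a fluorogenic live-cell substrate (CellTiter-Fluor) reports viability after 1 hr.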

[7] = target: Nuclear receptor subfamily 1 group I member 2 (Homo sapiens) (UniProt O75469); assay: Human pregnane X receptor (PXR) small molecule agonists, qHTS assay (AID 1346982); further: nearly all actives have a fitted effect of over 35% in size; further: potency means the concentration at half of the fitted maximal effect
Nuclear receptor subfamily 1 group I member 2 (Homo sapiens), sequence (O75469 whole entry, looked up): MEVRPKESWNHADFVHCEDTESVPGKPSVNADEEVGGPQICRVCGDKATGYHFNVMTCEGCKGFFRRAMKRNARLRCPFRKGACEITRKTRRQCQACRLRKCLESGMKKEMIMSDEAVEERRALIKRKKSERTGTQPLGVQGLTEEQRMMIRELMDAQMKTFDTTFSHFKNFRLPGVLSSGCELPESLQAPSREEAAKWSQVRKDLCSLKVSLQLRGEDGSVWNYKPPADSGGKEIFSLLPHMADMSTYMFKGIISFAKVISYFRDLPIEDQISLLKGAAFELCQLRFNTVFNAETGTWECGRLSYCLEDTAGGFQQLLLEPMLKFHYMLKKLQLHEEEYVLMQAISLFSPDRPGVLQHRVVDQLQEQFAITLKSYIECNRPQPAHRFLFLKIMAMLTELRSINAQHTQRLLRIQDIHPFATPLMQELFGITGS
Procedure, shortened: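 After plating in 5% charcoal-stripped FBS and a 5 hr rest, PXR-Luc HepG2 cells received compounds in DMSO. Following 24 hr at 37 C, ONE-Glo was added and light output read.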

[8] = target: Cytochrome P450 2D6 (Homo sapiens) (UniProt P10635); assay: Cytochrome P450 Family 2 Subfamily D Member 6 (CYP2D6) small molecule antagonists: luciferase reporter qHTS assay (AID 1671196); further: series mostly up to about 120 µM; nearly all actives have a fitted effect of over 50% in size
Cytochrome P450 2D6 (Homo sapiens), sequence (P10635 whole entry, looked up): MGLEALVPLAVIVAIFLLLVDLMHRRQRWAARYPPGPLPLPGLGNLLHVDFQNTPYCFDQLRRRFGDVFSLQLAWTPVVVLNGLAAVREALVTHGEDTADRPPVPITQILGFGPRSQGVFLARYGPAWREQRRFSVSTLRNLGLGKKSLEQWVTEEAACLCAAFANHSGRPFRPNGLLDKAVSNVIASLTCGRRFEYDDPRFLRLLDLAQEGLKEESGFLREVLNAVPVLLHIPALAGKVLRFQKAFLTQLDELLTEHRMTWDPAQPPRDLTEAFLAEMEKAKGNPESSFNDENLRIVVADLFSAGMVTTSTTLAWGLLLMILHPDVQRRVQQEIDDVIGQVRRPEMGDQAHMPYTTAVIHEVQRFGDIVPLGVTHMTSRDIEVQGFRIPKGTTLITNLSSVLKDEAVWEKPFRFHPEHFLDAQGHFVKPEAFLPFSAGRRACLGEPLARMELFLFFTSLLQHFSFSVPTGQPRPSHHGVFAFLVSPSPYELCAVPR
Procedure, shortened: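 Quantitative HTS of Tox21 chemicals against CYP2D6 using a luminescent proluciferin substrate. After NADPH addition, 1 h room-temperature reaction; luminescence recorded 20 min post detection reagent.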

[9] = target: Cytochrome P450 2C19 (Homo sapiens) (UniProt P33261); assay: Cytochrome P450 Family 2 Subfamily C Member 19 (CYP2C19) small molecule antagonists: luciferase reporter qHTS assay (AID 1671197); further: nearly all actives have a fitted effect of over 65% in size; further: potency means the concentration at half of the fitted maximal effect; on activity change, negative = inhibition: series mostly up to about 120 µM
Cytochrome P450 2C19 (Homo sapiens), sequence (P33261 whole entry, looked up): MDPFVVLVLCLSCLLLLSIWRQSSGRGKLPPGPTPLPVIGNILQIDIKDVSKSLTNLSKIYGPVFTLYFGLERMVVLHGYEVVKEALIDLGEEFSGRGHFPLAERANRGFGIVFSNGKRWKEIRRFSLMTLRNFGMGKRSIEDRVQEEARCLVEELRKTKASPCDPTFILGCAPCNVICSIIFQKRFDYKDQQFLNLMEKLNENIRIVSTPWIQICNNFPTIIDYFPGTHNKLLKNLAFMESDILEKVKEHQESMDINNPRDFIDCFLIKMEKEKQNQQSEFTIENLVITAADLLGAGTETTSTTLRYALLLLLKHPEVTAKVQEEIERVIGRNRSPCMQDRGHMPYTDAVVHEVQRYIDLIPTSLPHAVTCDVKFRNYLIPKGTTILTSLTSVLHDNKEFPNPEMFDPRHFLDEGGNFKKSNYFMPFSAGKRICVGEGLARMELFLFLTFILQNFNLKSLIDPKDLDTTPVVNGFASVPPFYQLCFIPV
Procedure, shortened: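 Relative luminescence units recorded 20 min after the detection reagent stopped a 1 h, 37C CYP2C19 reaction on proluciferin substrate, which was started by NADPH regeneration following 10 min room-temperature compound preincubation; ketoconazole positive control.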

[10] = target: Cytochrome P450 2C9 (Homo sapiens) (UniProt P11712); assay: Cytochrome P450 Family 2 Subfamily C Member 9 (CYP2C9) small molecule antagonists: luciferase reporter qHTS assay (AID 1671198); further: nearly all actives have a fitted effect of over 50% in size; further: potency means the concentration at half of the fitted maximal effect; on activity change, negative = inhibition: series mostly up to about 120 µM
Cytochrome P450 2C9 (Homo sapiens), sequence (P11712 whole entry, looked up): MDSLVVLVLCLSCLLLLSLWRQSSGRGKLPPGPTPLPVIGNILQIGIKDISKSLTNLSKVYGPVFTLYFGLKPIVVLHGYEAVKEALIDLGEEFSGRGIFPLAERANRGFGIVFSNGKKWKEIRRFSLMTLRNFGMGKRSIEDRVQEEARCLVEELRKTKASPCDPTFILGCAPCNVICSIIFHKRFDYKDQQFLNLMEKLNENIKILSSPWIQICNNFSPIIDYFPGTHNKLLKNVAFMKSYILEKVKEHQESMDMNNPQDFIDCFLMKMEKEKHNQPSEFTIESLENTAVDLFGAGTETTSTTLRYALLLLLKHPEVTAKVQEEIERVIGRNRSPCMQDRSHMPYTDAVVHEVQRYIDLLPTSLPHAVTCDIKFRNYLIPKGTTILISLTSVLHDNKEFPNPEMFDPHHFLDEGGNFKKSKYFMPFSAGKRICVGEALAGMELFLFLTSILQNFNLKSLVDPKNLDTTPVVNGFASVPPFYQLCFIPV
Procedure, shortened: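 Enzyme-substrate mix preincubated with compound 10 min at room temperature; reaction started with NADPH regeneration solution, 1 h 37C. Luminescent luciferin product read after 20 min detection reagent.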

[11] = target: Cytochrome P450 1A2 (Homo sapiens) (UniProt P05177); assay: Cytochrome P450 Family 1 Subfamily A Member 2 (CYP1A2) small molecule antagonists: luciferase reporter qHTS assay (AID 1671199); further: nearly all actives have a fitted effect of over 50% in size; further: potency means the concentration at half of the fitted maximal effect; on activity change, negative = inhibition: series mostly up to about 120 µM
Cytochrome P450 1A2 (Homo sapiens), sequence (P05177 whole entry, looked up): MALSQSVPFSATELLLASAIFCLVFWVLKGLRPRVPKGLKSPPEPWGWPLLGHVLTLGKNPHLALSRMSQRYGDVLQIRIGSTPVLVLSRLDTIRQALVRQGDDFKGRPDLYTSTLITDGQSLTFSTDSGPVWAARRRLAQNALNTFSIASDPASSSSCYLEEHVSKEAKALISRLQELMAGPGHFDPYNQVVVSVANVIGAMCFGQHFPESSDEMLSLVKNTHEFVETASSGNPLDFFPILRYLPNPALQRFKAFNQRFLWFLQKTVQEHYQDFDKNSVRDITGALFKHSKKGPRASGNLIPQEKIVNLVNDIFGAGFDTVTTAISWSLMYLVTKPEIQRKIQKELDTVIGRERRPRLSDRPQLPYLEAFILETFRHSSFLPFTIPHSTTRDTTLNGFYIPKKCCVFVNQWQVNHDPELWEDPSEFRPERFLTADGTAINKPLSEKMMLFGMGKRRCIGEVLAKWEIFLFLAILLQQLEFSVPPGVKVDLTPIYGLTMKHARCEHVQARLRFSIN
Procedure, shortened: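 Quantitative high-throughput format using the P450-Glo CYP1A2 system. Reaction initiated by NADPH regeneration solution, 1 h at room temperature, then stopped with detection reagent; luminescence measured 20 min later.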

[12] = target: Voltage-gated inwardly rectifying potassium channel KCNH2 (Homo sapiens) (UniProt Q12809); assay: Human Ether-a-go-go-Related Gene (hERG) channel small molecule antagonists: fluorescence cell-based qHTS assay (AID 1671200)
Voltage-gated inwardly rectifying potassium channel KCNH2 (Homo sapiens), sequence (Q12809 whole entry, looked up): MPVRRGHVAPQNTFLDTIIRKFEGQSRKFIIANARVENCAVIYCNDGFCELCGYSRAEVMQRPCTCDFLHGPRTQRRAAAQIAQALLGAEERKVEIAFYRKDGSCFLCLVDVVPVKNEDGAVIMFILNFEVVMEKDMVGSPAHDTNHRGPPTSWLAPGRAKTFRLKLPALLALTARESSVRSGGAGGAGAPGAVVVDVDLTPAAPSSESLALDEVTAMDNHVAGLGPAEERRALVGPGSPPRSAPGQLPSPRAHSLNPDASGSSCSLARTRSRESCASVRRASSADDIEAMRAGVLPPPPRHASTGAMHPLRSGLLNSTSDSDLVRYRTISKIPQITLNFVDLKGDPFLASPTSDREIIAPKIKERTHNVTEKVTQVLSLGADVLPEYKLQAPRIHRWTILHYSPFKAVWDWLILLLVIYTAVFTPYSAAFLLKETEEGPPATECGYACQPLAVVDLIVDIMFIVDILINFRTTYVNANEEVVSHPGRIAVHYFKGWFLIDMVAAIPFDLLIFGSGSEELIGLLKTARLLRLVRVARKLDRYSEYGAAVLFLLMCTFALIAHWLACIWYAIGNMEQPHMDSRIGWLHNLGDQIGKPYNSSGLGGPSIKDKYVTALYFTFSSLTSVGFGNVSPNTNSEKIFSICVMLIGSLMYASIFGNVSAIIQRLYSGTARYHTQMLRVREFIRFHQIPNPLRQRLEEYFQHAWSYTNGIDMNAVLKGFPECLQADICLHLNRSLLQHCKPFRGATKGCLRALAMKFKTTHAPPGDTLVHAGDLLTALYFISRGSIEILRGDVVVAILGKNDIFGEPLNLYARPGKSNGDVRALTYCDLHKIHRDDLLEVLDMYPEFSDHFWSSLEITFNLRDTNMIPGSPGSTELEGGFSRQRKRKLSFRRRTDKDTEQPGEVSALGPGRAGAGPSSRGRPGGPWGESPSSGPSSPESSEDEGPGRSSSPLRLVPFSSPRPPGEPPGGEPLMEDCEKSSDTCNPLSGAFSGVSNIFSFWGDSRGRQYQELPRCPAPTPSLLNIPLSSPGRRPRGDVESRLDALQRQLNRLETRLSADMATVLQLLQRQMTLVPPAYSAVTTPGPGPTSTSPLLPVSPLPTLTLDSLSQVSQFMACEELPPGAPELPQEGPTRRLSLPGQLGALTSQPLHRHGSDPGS
Procedure, shortened: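 Cell line hERG-U2OS; dye FluxOR II, 1 h RT dark; Tl+ stimulus; ex 480/em 540 nm, read each second for 2 min.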

[13] = target: Cytochrome P450 3A4 (Homo sapiens) (UniProt P08684); assay: Cytochrome P450 Family 3 Subfamily A Member 4 (CYP3A4) small molecule antagonists: luciferase reporter qHTS assay (AID 1671201)
Cytochrome P450 3A4 (Homo sapiens), sequence (P08684 whole entry, looked up): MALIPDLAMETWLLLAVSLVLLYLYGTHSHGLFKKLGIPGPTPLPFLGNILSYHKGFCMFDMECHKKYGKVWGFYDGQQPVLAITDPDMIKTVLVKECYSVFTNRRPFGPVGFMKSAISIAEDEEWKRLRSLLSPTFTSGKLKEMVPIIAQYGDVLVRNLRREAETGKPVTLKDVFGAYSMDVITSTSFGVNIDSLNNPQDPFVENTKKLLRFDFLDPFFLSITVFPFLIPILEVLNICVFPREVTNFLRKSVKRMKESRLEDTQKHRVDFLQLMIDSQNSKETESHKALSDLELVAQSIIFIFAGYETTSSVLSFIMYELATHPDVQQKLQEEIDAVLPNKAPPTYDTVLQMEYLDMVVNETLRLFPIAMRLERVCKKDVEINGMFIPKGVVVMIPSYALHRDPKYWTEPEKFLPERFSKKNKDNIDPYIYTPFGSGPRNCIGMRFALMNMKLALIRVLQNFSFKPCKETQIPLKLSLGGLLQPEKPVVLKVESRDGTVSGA
Procedure, shortened: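 Room-temperature assay throughout: 10 min compound–enzyme/substrate preincubation, 1 h reaction after NADPH regeneration solution, 20 min detection. Luciferin formed from proluciferin substrate is quantified by luminescence.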

[14] = target: Nuclear receptor subfamily 1 group I member 2 (Rattus norvegicus) (UniProt Q9R1A7); assay: Rat pregnane X receptor (rPXR) activation by small molecules, qHTS assay (AID 1346983); conditions: rPXR luciferase reporter cells, One-Glo luminescence, 24 h; hits give high values; further: nearly all actives have a fitted effect of over 20% in size
Nuclear receptor subfamily 1 group I member 2 (Rattus norvegicus), sequence (Q9R1A7 whole entry, looked up): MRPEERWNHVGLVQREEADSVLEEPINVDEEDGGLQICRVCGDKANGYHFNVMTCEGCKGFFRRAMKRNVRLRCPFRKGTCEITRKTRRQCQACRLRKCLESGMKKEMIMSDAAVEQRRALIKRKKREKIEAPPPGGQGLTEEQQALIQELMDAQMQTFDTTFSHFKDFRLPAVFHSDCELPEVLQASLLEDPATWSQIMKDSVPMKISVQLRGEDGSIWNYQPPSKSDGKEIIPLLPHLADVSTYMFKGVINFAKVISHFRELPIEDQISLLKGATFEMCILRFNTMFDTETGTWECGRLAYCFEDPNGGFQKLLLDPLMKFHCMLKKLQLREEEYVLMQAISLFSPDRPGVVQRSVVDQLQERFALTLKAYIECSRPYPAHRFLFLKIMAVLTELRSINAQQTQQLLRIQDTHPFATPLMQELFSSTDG
Procedure, shortened: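 Luminescent readout (One-Glo luciferase, 30 min room temperature) followed 24 hr compound treatment at 37 C of rPXR cells plated 2,000 per well and preincubated 5hr; qHTS format with compounds delivered in DMSO.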

[15] = target: Nuclear receptor subfamily 1 group I member 2 (Homo sapiens) (UniProt O75469); assay: CYP3A4 induction through human pregnane X receptor (PXR) by small molecules, qHTS assay (AID 1346984); further: nearly all actives have a fitted effect of over 40% in size
Procedure, shortened: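 Human PXR activation is tracked via CYP3A4 promoter-luciferase in DPX-2 (HepG2) cells. Compounds treat cells for 24hr at 37C, and luminescence is read after One-Glo.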

[16] = target: Nuclear receptor subfamily 1 group I member 2 (Homo sapiens) (UniProt O75469); assay: Human pregnane X receptor (PXR) activation by small molecules, qHTS assay (AID 1346985); further: nearly all actives have a fitted effect of over 40% in size
Procedure, shortened: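 DPX-2 cells (HepG2 co-transfected with a PXR response element and a CYP3A4-promoter luciferase construct) were seeded at 2,000 per well, rested 5 hr at 37C, then exposed to DMSO-dissolved compounds for 24 hr. Activation was read as luciferase luminescence.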
On the % scale 0 is the no-effect control and ±100 the full control effect.

CN(C)CCCN1c2ccccc2CCc2ccc(Cl)cc21
inactive: outcome [1] | outcome [5]
active: Potency [2] 30.6 µM and 29.8 µM | Potency [3] 61.1 µM | Potency [4] 68.6 µM and 29.8 µM | Potency [6] 61.1 µM and 29.8 µM

CCCCCCCCCCCC
inactive: outcome [1] | Potency [2] | Potency [3] | Potency [4] | outcome [5] | Potency [6] | Potency [7] | Potency [8] | Potency [9] | Potency [10] | Potency [11] | Potency [12] | Potency [13]

O=c1n(CCO)c(=O)n(CCO)c(=O)n1CCO
inactive: outcome [1] | Potency [2] | Potency [3] | Potency [4] | outcome [5] | Potency [6] | Potency [7] | Potency [8] | Potency [9] | Potency [10] | Potency [11] | Potency [12] | Potency [13]

C=C(C)CS(=O)(=O)O
active: Potency [11] 35.6 µM
inactive: outcome [1] | Potency [2] | Potency [3] | Potency [4] | outcome [5] | Potency [6] | Potency [7] | Potency [8] | Potency [9] | Potency [10] | Potency [12] | Potency [13]

O=C[C@H](O)[C@@H](O)[C@H](O)[C@H](O)CO
inactive: outcome [1] | Potency [2] | Potency [3] | Potency [4] | outcome [5] | Potency [6] | Potency [7] | Potency [8] | Potency [9] | Potency [10] | Potency [11] | Potency [12] | Potency [13]

COC(=O)[C@@H](N)Cc1ccc(O)c(O)c1
inactive: outcome [1] | Potency [2] | Potency [3] | Potency [4] | outcome [5] | Potency [6] | Potency [7] | max activation [14] -6.8% | Potency [15] | Potency [16] | Potency [8] | Potency [9] | Potency [10] | Potency [12]

CC(C)CCCC(C)N (stereo not given)
inactive: outcome [1] | Potency [2] | Potency [3] | Potency [4] | outcome [5] | Potency [6] | Potency [7] | max activation [14] -5.35% | Potency [15] | Potency [16] | Potency [8] | Potency [10] | Potency [12] | Potency [13]

N[C@H](C(=O)O)c1ccc(O)cc1
inactive: activation [1] 0.371% [at 11.8 µM] | activity change, negative = cytotoxicity [2] 0.445% [at 19 µM] | caspase activation [3] -0.122% [at 19 µM] | Potency [4] | caspase-3/7 activation [5] -0.938% [at 19 µM] | activity change, negative = cytotoxicity [6] 0.561% [at 19 µM] | activation [7] -2.7% [at 19 µM] | max activation [14] -1.63% | Potency [15] | Potency [16] | activity change, negative = inhibition [8] -10.2% [at 23.6 µM] | Potency [9] | activity change, negative = inhibition [10] -0.95% [at 23.6 µM] | Potency [11] | activity change, negative = inhibition [12] 1.26% [at 15.8 µM] | activity change, negative = inhibition [13] -17% [at 23.6 µM]

O=c1cc(-c2ccccc2)oc2ccccc12
active: Potency [4] 68.2 µM | Potency [7] 54.5 µM and 24.2 µM | Potency [9] 31.7 µM and 7.92 µM | Potency [10] 17.8 µM and 15.4 µM | Potency [11] 317 nM and 477 nM
inactive: outcome [1] | Potency [2] | Potency [3] | outcome [5] | Potency [6] | Potency [8] | Potency [12] | Potency [13]

— PubChem BioAssay (Tox21)
